Measured values reported in PubChem BioAssay (NCI).
Compounds without any hit were thinned out: in the full panel of roughly 83,000, 20% have a hit.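 Values shown are percent growth following 48 h exposure of cells in 96-well plates to a single concentration of compound; below 10 was considered active.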 A number with no mark means an inactive call. Active and inactive are the calls of the source.

Test system: MDA-MB-468 breast
Experiment: NCI-60 one-dose screen, 48 h (100 = growth as untreated, 0 = no growth, -100 = all killed)
Details: 10 µM unless noted

Compound | growth
COc1cccc(/C=C2\COc3ccc(O)c(O)c3C2=O)c1OC | -19.2% (active)
COc1ccc(OC)c(NC2=C(SCCc3ccccc3)C(=O)c3ccccc3C2=O)c1 | 65.7%
CCS/C(Nc1ccccc1)=C(\C#N)C(=O)Nc1ccc(OC)cc1 | -2.63% (active)
COc1ccc(-c2nc3c(ncc4ccc(=O)[nH]c43)s2)cc1 | 62.9%
